# Shown are actives, neighbours in structure and some others; about 2.9% of the full set was active somewhere.
# PLCg1 inh: inhibitors of human phospholipase C gamma1; inhibition, % at 12.2 µM; P19174; purified PLC-gamma1, fluorogenic substrate, fluorescence; 370,000 compounds, 0.84% hits; in the data active = inhibition above about 9.5%
# proKLK7 act: activators of human kallikrein-7 zymogen; P49862; AID 652039; purified proKLK7, EDANS-DABCYL substrate fluorescence; 100% is mature enzyme control, 0% vehicle; 370,000 compounds, 0.9% hits; activation, % at 7 µM;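 active = activation above the mean of all tested compounds plus 3 SD, computed per campaign excluding outliers beyond control limits, cut at about 13% in these data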
# ADAM17 inh: ADAM17 inhibition, QFRET primary screen; 370,000 compounds, 0.83% hits; recombinant ADAM17, EDANS/DABCYL FRET peptide cleavage; inhibition, % at 6.95 µM; AID 720648; P78536;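 active = inhibition above the mean of compounds lying between control limits plus 3 SD, set per campaign, cut at about 8.5% in these data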
# Target sequence (P78536 215-824 limits assumed): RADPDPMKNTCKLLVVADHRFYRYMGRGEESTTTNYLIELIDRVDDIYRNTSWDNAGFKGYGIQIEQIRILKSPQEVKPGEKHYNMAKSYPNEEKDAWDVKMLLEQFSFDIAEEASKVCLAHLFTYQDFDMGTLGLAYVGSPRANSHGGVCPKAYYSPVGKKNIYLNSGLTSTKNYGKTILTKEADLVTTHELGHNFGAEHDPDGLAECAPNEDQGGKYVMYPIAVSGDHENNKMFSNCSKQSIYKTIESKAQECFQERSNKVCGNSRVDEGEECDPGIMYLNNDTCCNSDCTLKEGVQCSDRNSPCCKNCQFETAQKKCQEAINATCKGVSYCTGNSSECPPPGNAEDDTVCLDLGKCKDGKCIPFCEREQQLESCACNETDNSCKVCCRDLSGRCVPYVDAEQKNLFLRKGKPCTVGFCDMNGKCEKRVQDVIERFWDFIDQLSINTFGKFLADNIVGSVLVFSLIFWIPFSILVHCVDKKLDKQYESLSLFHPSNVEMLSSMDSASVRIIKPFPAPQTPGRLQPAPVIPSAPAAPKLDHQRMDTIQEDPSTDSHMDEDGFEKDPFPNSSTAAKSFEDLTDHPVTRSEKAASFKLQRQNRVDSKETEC
# PLC-beta3 inh: inhibitors of human phospholipase C beta3 | Q01970 | Purified PLC-beta3, fluorogenic substrate, fluorescence | inhibition, % at 12.2 µM | 370,000 compounds, 0.18% hits | AID 720704; in the data active = inhibition above about 11%
# ADAM10 inh: inhibits human ADAM10. 370,000 compounds, 0.62% hits. inhibition, % at 7 µM. O14672. recombinant ADAM10, EDANS/DABCYL FRET peptide cleavage, 3 h. AID 720582;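 active = inhibition above a per-campaign cutoff equal to the mean of compounds falling between control-based bounds plus 3 SD, cut at about 20% in these data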
# KLK7 act conf: proKLK7 activation, confirmation. activation, % at 7 µM. AID 686949. shares compounds with proKLK7 act. purified proKLK7, EDANS-DABCYL substrate fluorescence; scaled: vehicle 0, mature enzyme 100. 3,200 compounds, 68% hits;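 active = activation, as change over the incubation, above the mean of all tested compounds plus 3 SD, cut at about 13% in these data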
# EDANS interfere: fluorescence interference counter-screen for KLK7 activators. shares compounds with proKLK7 act. EDANS-DABCYL substrate fluorescence interference, no enzyme, 4 h; solvent 0%, active enzyme control 100%. activation, % at 7 µM. 3,200 compounds, 80% hits. AID 686952;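 active = activation above the all-compound mean plus 3 SD, ignoring values outside control-based bounds, cut at about 4.8% in these data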;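 note: value is the 4 h activation minus the activation read at time zero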
# K7 EDANS ctr: EDANS fluorescence interference in dose response, no enzyme; shares compounds with proKLK7 act; EDANS-DABCYL peptide fluorescence interference; EC50, µM; 250 compounds, 20% hits; AID 720493;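 active = compounds that raise the fluorescence signal in this interference counterscreen, with EC50 at or below 10 µM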;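 note: intact quenched peptide substrate alone read at 355 nm excitation and 520 nm emission; signal is fluorescence gain from T0 to T4 after four hours at room temperature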
# Hits are given with their value; 0 = inactive; - = not tested or not shown.
SMILES,PLCg1 inh,proKLK7 act,ADAM17 inh,PLC-beta3 inh,ADAM10 inh,KLK7 act conf,EDANS interfere,others
COc1ccc(-c2cn3cc(C)ccc3n2)cc1OC,0,13.0,0,0,0,0,12.7,
COc1ccccc1-c1cccc2c3c([nH]c12)[C@@H]1C[C@H]2[C@@H](CN1CC3)[C@H](C)ON2C,0,0,0,0,0,-,-,
O=C(O)C1CC=CCC1C(=O)N1CCN(c2nc(-c3ccccc3)c3ccccc3n2)CC1 (stereo not given),0,79.9,0,0,0,0,0,
COc1ccc(N2CCN(C(=O)c3cc(=O)c4ccc(C)cc4o3)CC2)cc1,0,0,0,0,0,-,-,
Cc1ccc2cc(CCNC(=O)C3CCCCC3)c(=O)[nH]c2c1C,0,0,0,0,0,-,-,
CCOC(=O)c1cc(OC(C)=O)c2ccc(OC)c(OC)c2c1,0,13.8,0,0,0,0,0,
CCN1CCCC1CN=Cc1c(O)n(-c2ccccc2)c(=O)c2ccccc12 (stereo not given),0,16,0,0,0,16,18,
O=C(NC1CCCC1)c1ccc2c(c1)N(Cc1ccc(F)cc1)CCS2,0,0,0,0,0,-,-,
COC(=O)[C@]12C[C@H](CC(=O)NCCCN3CCCC3=O)C(=O)N(Cc3ccco3)C1=C[C@H](C1CCCC1)O[C@@H]2C,0,0,0,0,0,-,-,
COc1cc2c(cc1OC)C(c1ccccc1)N(Cc1ccc(S(=O)(=O)NC(=O)c3ccco3)cc1)CC2 (stereo not given),0,29.4,0,0,0,0,7.1,
Cc1ccc(CN2CCSc3ccc(C(=O)NCCCN4CCN(C)CC4)cc32)cc1,0,39,0,0,0,0,0,
COC(=O)[C@@]1(Sc2ccc(C)cc2)CC(=O)N[C@@H]1c1ccc(Br)cc1,0,0,0,0,0,-,-,
Cc1cc(C)c(C#N)c(SCC(=O)CC(=O)OC(C)C)n1,0,45.0,0,0,0,71.9,68.9,
Cc1nnc(NC(=O)c2c(-c3ccccc3Cl)noc2C)s1,0,0,0,0,0,-,-,
CN[C@H]1C[C@H]2c3[nH]c4c(-c5ccc6c(c5)OCO6)cccc4c3CCN2C[C@H]1[C@H](C)O,0,0,0,0,0,-,-,
COc1ccc(-c2cc(C(F)F)n3ncc(C(=O)N4CCN(C)CC4)c3n2)cc1,0,15.3,0,0,0,0,0,
COc1ccccc1N(C)S(=O)(=O)c1ccc(C(=O)N(C)Cc2cccc(OC)c2OC)cc1,0,0,0,0,0,-,-,
CN(C)c1oc(-c2cccs2)nc1C#N,0,38.7,0,0,0,65.3,81.9,
CCN(CC)C(=O)C1=C(C)N(Cc2ccc(F)cc2)C(=O)C(CC(=O)NC(c2ccccc2)c2ccccc2)C1 (stereo not given),0,0,0,0,0,-,-,
O=C(NCCC(c1ccccc1)c1ccccc1)c1ccc(Br)o1,0,0,0,0,0,-,-,
C=CCc1c(C)nc(-c2ccccc2)nc1N/N=C/c1ccccc1,0,14,0,0,0,0,0,
COc1ccc(NC(=S)NNC(=O)c2cccs2)cc1,0,20.7,0,0,0,0,8.5,
CC1=CC(C)(C)NC(=S)N1c1ccc(N(C)C)cc1,0,0,0,0,0,-,-,
Cc1cc(NCCCn2ccnc2)n2c(nc3ccccc32)c1C#N,0,17,0,0,0,54,72,
O=Cc1ccc(-c2cccs2)s1,0,47,0,0,0,58,67,
SMILES,PLCg1 inh,proKLK7 act,ADAM17 inh,PLC-beta3 inh,ADAM10 inh,KLK7 act conf,EDANS interfere,others
O=C(O)CSc1cccc2cccnc12,0,0,0,0,0,-,-,
O=C(O)c1ccc(N2N=C(c3ccccc3)CC2c2ccccc2)cc1 (stereo not given),0,64,0,0,0,64,75,
COc1ccc(OC)c(NC(=O)COC(=O)C2CCC2)c1,0,0,0,0,0,-,-,
CC1(C)Cc2c(sc(NC(=O)c3ccc(S(=O)(=O)N4CCCC4)cc3)c2C#N)C(C)(C)N1,0,38,0,0,0,141,154,
CN(C)S(=O)(=O)c1cccc(C(=O)N2CCN(Cc3ccccc3)CC2)c1,0,0,0,0,0,-,-,
CC(C)(C)c1ccc(S(=O)(=O)NCC2CCCO2)cc1 (stereo not given),0,0,0,0,0,-,-,
Cc1ccc(S(=O)(=O)c2cc3c(=O)n4ccccc4nc3n(C)c2=N)cc1,0,0,0,0,0,-,-,
O=C1c2ccccc2C(=O)N1CCc1c(-c2[nH]c3ccccc3c2CCN2C(=O)c3ccccc3C2=O)[nH]c2ccccc12,0,0,0,0,0,-,-,
Cn1ncc2c(NCCc3ccccc3)nc(Cl)nc21,0,0,0,0,0,-,-,
CC1(C)CC(=O)c2cc(OCC(=O)NCCN3CCCc4ccccc43)ccc2O1,0,18,0,0,0,43,39,
CCNC(=S)Nc1ccc2c(c1)c(=O)n(C)n2Cc1cccc(C(F)(F)F)c1,0,20,0,0,0,0,0,
Cc1ccc(C)c(C(O)c2ncc(-c3ccc(Cl)cc3)[nH]2)c1 (stereo not given),0,0,0,0,0,-,-,
CC(C)C(=O)Nc1nc(-c2ccc(S(=O)(=O)N3CCOCC3)cc2)cs1,0,0,0,0,0,-,-,
Cc1ccc(C)c(S(=O)(=O)Nc2ccc(C(=O)NCCCN3CCCC3=O)cc2)c1,0,0,0,0,0,-,-,
COc1ccc(CNC(=O)COC(=O)c2cc(S(=O)(=O)N3CCOCC3)ccc2O)cc1OC,0,0,0,0,0,-,-,
COc1ccc(C(=O)Nc2cccc(NC(=O)c3cccs3)c2)cc1OC,0,35.0,0,0,0,22.2,29.3,
COC(=O)[C@]12CCCCC=C1N(Cc1ccc(OC)cc1)C(=O)[C@@H]2CC(=O)N1CCCC1,0,0,0,0,0,-,-,
CCCCC[C@H](C)N1C[C@@H](COCc2ccccc2)Oc2cc(N3CC[C@@H](O)C3)ccc2S1(=O)=O,0,0,0,0,0,-,-,
CCCCCCn1c(=O)n2n(c1=O)[C@@H]1CN(S(=O)(=O)c3ccc(C)cc3)C[C@]1(O)[C@@H](OC(=O)NCc1ccccc1F)C2,0,0,0,0,0,-,-,
CCOc1ccc(N(CC(=O)Nc2c(C)n(C)n(-c3ccccc3)c2=O)S(=O)(=O)c2ccc3c(c2)N(C(=O)C2CCC2)CC3)cc1,0,0,0,0,0,-,-,
CCOC(=O)[C@]12CCCCC/C=C\1N(CCc1ccc(Cl)cc1)C(=O)[C@H]2CC(=O)NCc1cccs1,0,0,0,0,0,-,-,
CCc1ccc(C2=CC(c3cc(Br)ccc3F)n3ncnc3N2)cc1 (stereo not given),0,13,0,0,0,0,4.9,
COc1ccc2c(c1)CCc1cc(C(=O)O)sc1-2,0,56,0,0,0,59,67,
CC(C)CCNC(=O)COc1ccc2c(c1)C(=O)CC(C)(C)O2,0,40,0,0,0,35,47,
COc1ccc(NC(=O)COC(=O)c2c(NC(C)=O)sc(C)c2C)cc1,0,25.9,0,0,0,0,0,
